Screening data: PubChem BioAssay, several laboratories
NALP3 yeast inh – blocks the NALP3 inflammasome reconstituted in yeast; Yeast reconstituted NLRP3/ASC/caspase-1, beta-gal luminescence, 24 h; inhibition, % at 10 µM; actives 0.39% (n = 330,000); AID 2825;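 active = inhibition of 50% or more; inactive = inhibition below 50%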
SKKanGAS inh – SKKanGAS growth inhibition | AID 1662 | inhibition, % at 7.5 µM | S. pyogenes SKKanGAS, kanamycin growth, BacTiter-Glo, 6 h | actives 1.3% (n = 300,000);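 active = mean replicate score, as percent of positive control median, at least 50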;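 note: strain carries kanamycin resistance gene driven by streptokinase promoter and grows in 40 µg/ml kanamycin; loss of luminescence reflects streptokinase promoter inhibition or plain growth inhibition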
tim23-1 inh – inhibits growth of tim23-1 mutant yeast; S. cerevisiae tim23-1 growth, BacTiter-Glo luminescence, 24 h; inhibition, % at 20 µM; actives 1.3% (n = 330,000);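 active = growth inhibition of the mutant yeast at or above 50%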;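 note: temperature-sensitive mutant grown at 25 °C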
TIM10 inh – growth inhibitors of TIM10 yeast strain | S. cerevisiae TIM10 strain growth, BacTiter-Glo luminescence, 24 h | actives 1.4% (n = 330,000) | inhibition, % at 10 µM;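 active = inhibition of 40% or more at the single tested concentration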;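 note: wild-type TIM10 isogenic control strain grown at permissive 25 °C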
tim10-1 inh – growth inhibitors of tim10-1 mutant yeast; S. cerevisiae tim10-1 ts strain growth, BacTiter-Glo, 24 h; inhibition, % at 20 µM; actives 2.2% (n = 330,000); AID 463190;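 active = inhibition of at least 40%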;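 note: mutant grown at 25 °C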
tim10-1 confirm – confirmation of tim10-1 mutant yeast growth inhibitors; shares compounds with tim10-1 inh; S. cerevisiae tim10-1 ts strain growth, BacTiter-Glo, 24 h; inhibition, % at 20 µM; actives 56% (n = 7,400); AID 463213;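 active = inhibition of yeast growth at or above a set limit in either of two repeat tests at 20 µM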;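 note: tim10-1 mutant grown at permissive 25 °C to find synthetic lethal compounds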
Hits are given with their value. Shown are actives, neighbours in structure and some others; about 4.6% of the full set was active somewhere.

Results for COc1ccc(OCC(=O)Nc2ccc(OC)c(S(=O)(=O)N3CCCCC3)c2)cc1 ?
NALP3 yeast inh: inactive; SKKanGAS inh: inactive; tim23-1 inh: inactive; TIM10 inh: inactive; tim10-1 inh: inactive

Results for CCC(C)(C)C1CCc2[nH]nc(C(=O)NN)c2C1 (configuration not stated) ?
NALP3 yeast inh: inactive; SKKanGAS inh: inactive; tim23-1 inh: inactive; TIM10 inh: inactive; tim10-1 inh: inactive

Results for C[C@H](CO)N1C[C@H](C)[C@@H](CN(C)C(=O)Nc2ccc(C(F)(F)F)cc2)Oc2c(NC(=O)CCC(F)(F)F)cccc2C1=O ?
NALP3 yeast inh: inactive; tim23-1 inh: inactive; TIM10 inh: inactive; tim10-1 inh: inactive

How did O=C(CN(C(=O)CCC(=O)Nc1nccs1)c1cccc(F)c1)NCc1ccccc1 do in these assays?
NALP3 yeast inh: inactive; SKKanGAS inh: inactive; tim23-1 inh: inactive; TIM10 inh: inactive; tim10-1 inh: inactive

How did CC[C@H](C)[C@@H](C(=O)NCCCCCCCCCCC(=O)N1CCNCC1)n1cc(CCCCN=C(N)N)nn1 do in these assays?
NALP3 yeast inh: inactive; tim23-1 inh: inactive; TIM10 inh: inactive; tim10-1 inh: inactive

What do the screens show for `O=S(=O)(NCCCSc1ccccc1)c1ccccc1F`?
NALP3 yeast inh: inactive; SKKanGAS inh: inactive; tim23-1 inh: inactive; TIM10 inh: inactive; tim10-1 inh: 42; tim10-1 confirm: inactive

How did COc1ccc(Cl)cc1NC(=S)NCCc1ccc(S(N)(=O)=O)cc1 do in these assays?
NALP3 yeast inh: inactive; SKKanGAS inh: inactive; tim23-1 inh: inactive; TIM10 inh: inactive; tim10-1 inh: inactive

What do the screens show for `COc1cc(C(=O)N2CCN(C)C(C)C2)ccc1OC1CCN(C(C)=O)CC1` (configuration not stated)?
NALP3 yeast inh: inactive; SKKanGAS inh: inactive; tim23-1 inh: inactive; TIM10 inh: inactive; tim10-1 inh: inactive

How did COc1ccc(C(=O)Nc2ccccc2N2CCOCC2)cc1Br do in these assays?
NALP3 yeast inh: inactive; SKKanGAS inh: inactive; tim23-1 inh: inactive; TIM10 inh: inactive; tim10-1 inh: 40; tim10-1 confirm: inactive

Results for COc1ccc2c(c1OC)C(=O)N1N=C(c3ccc(Cl)cc3)CC21 (configuration not stated) ?
NALP3 yeast inh: inactive; SKKanGAS inh: inactive; tim23-1 inh: inactive; TIM10 inh: inactive; tim10-1 inh: 46; tim10-1 confirm: 33

Results for CCCCCCSc1ccc([C@H]2N[C@@](C)(C(=O)OC)[C@H]3C(=O)N(C)C(=O)[C@@H]23)cc1 ?
NALP3 yeast inh: inactive; SKKanGAS inh: inactive; tim23-1 inh: inactive; TIM10 inh: inactive; tim10-1 inh: 44; tim10-1 confirm: 35

How did N#CC1(Nc2ccccc2)C(=O)Nc2ccccc21 (configuration not stated) do in these assays?
NALP3 yeast inh: inactive; SKKanGAS inh: inactive; tim23-1 inh: inactive; TIM10 inh: inactive; tim10-1 inh: inactive

Results for Cn1c(SC2=CS(=O)(=O)c3ccccc32)nc2ccccc21 ?
NALP3 yeast inh: inactive; SKKanGAS inh: inactive; tim23-1 inh: inactive; TIM10 inh: inactive; tim10-1 inh: 44; tim10-1 confirm: inactive

Results for COc1ccc2cc(CCNC(=O)c3c(-c4ccccc4Cl)noc3C)c(=O)[nH]c2c1 ?
NALP3 yeast inh: inactive; SKKanGAS inh: inactive; tim23-1 inh: inactive; TIM10 inh: inactive; tim10-1 inh: 41; tim10-1 confirm: inactive

Results for COc1ccccc1/C=C1\SC(=S)N(CCC(=O)N2CCCCC2CCO)C1=O (configuration not stated) ?
NALP3 yeast inh: inactive; SKKanGAS inh: inactive; tim23-1 inh: inactive; TIM10 inh: inactive; tim10-1 inh: 42; tim10-1 confirm: inactive

What do the screens show for `CCOC(=O)c1cc(C#N)c(SCC(=O)OC)[nH]c1=O`?
NALP3 yeast inh: inactive; SKKanGAS inh: inactive; tim23-1 inh: inactive; TIM10 inh: inactive; tim10-1 inh: inactive

What do the screens show for `CCn1c2ccccc2c2c3ncc4cccn4c3ccc21`?
NALP3 yeast inh: inactive; SKKanGAS inh: inactive; tim23-1 inh: inactive; TIM10 inh: inactive; tim10-1 inh: 49; tim10-1 confirm: 30

What do the screens show for `COc1ccc(-c2noc(C3CCCN(C(=O)CCc4ccccc4)C3)n2)cc1` (configuration not stated)?
NALP3 yeast inh: inactive; SKKanGAS inh: inactive; tim23-1 inh: inactive; TIM10 inh: inactive; tim10-1 inh: 42; tim10-1 confirm: 33

Results for Cc1nnc(SCC(=O)NC2CCCCCC2)n1C(C)C ?
NALP3 yeast inh: inactive; SKKanGAS inh: inactive; tim23-1 inh: inactive; TIM10 inh: inactive; tim10-1 inh: inactive
